In paper PMC7862700, “An all-to-all approach to the identification of sequence-specific readers for epigenetic DNA modifications on cytosine”:

Columns and labels:
Assay in all cases: DAPPL (digital affinity profiling via proximity ligation, sequencing); 10 mM Tris-HCl pH 7.5, 50 mM NaCl, 1 mM DTT, 4% glycerol, room temperature, 30 min; GST-TFs on glutathione beads, 16-mer random dsDNA library, 0.1% formaldehyde crosslink after washing; high values mean tight binding
[1] = target: T1, FLI1 (Homo sapiens, UniProt Q01543 1-452); details: protein: recombinant; tags: N-terminal GST; dsDNA, one strand shown
T1 sequence: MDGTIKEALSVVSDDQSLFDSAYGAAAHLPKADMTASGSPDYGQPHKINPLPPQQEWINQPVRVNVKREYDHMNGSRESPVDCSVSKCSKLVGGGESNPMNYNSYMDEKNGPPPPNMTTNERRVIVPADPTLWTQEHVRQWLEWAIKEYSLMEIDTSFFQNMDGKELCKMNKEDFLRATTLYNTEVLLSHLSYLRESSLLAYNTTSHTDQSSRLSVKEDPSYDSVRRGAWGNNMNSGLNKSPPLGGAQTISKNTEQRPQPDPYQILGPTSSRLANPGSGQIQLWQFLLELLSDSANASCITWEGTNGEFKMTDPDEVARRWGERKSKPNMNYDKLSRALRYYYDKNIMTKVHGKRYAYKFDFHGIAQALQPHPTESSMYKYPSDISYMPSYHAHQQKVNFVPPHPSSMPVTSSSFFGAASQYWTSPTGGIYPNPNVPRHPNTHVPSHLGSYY
How it was run: (§1)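 GST fusions of human transcription factors were expressed in yeast and captured with glutathione beads. Once given DNA barcodes and pooled alongside a tag-only sample, they were incubated for 30 min at room temperature with 200 nmole of a random double-stranded 16-mer DNA library in Tris/NaCl/DTT/glycerol buffer, then washed, crosslinked (0.1% formaldehyde), proximity-ligated, PCR-amplified and sequenced on an Illumina NextSeq500. The binding signal of each hexamer is its read frequency for a factor divided by its frequency for the tag-only sample.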

[2] = target: T2, ELK1 (Homo sapiens, UniProt P19419 1-428); details: protein: recombinant; tags: N-terminal GST; dsDNA, one strand shown
T2 sequence: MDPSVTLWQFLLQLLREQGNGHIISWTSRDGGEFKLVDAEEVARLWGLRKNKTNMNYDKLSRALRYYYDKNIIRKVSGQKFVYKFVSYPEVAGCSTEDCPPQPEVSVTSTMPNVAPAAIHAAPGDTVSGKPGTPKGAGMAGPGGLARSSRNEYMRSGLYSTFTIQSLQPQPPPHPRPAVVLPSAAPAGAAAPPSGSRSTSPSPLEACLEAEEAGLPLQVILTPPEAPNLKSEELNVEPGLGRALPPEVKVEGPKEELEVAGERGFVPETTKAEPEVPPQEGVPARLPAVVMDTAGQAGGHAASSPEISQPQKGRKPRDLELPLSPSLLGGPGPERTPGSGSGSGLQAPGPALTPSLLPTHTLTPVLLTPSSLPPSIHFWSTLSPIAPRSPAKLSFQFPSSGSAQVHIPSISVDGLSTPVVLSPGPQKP
How it was run: as §1

[3] = target: T3, GABPA (Homo sapiens, UniProt Q06546 1-454); details: protein: recombinant; tags: N-terminal GST; dsDNA, one strand shown
T3 sequence: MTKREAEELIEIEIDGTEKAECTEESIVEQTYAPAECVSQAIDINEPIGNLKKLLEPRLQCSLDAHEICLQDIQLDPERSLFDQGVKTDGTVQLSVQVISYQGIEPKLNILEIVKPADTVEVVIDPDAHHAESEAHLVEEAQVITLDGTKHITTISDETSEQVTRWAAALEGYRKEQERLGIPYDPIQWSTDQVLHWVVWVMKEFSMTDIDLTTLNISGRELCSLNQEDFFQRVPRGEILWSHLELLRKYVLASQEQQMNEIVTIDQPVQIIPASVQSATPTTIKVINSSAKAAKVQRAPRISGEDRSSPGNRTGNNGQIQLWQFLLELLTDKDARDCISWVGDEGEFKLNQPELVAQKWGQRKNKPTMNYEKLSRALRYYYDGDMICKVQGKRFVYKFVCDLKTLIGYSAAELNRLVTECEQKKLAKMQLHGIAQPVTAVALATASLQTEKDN
How it was run: as §1

[4] = target: T4, ERG (Homo sapiens, UniProt P11308 1-479); details: protein: recombinant; tags: N-terminal GST; dsDNA, one strand shown
T4 sequence: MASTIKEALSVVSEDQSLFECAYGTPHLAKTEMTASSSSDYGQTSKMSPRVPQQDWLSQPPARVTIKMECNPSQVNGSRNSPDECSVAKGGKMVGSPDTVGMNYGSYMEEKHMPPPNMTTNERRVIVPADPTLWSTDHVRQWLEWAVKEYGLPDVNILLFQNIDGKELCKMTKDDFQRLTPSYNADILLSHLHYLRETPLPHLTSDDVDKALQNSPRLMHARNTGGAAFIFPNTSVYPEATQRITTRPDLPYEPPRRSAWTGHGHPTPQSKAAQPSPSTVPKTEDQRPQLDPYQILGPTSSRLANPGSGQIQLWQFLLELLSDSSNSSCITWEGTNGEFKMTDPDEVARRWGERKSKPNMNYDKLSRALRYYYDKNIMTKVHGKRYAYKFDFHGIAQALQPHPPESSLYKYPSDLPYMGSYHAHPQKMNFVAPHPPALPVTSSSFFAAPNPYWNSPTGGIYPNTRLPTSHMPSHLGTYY
How it was run: as §1

[5] = target: ELF1 (Homo sapiens, UniProt P32519 1-619); details: protein: recombinant; tags: N-terminal GST; dsDNA, one strand shown
How it was run: as §1

[6] = target: T5, EHF (Homo sapiens, UniProt Q9NZC4 1-300); details: protein: recombinant; tags: N-terminal GST; dsDNA, one strand shown
T5 sequence: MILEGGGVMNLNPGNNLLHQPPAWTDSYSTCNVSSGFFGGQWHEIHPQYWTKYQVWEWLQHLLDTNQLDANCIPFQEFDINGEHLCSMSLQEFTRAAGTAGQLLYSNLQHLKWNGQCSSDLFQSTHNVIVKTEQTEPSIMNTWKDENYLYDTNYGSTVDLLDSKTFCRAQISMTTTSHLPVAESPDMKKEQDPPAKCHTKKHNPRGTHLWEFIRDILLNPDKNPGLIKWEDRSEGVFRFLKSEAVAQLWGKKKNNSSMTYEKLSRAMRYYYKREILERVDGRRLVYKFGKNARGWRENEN
How it was run: as §1

[7] = target: SPI1 (Homo sapiens, UniProt P17947 1-270); details: protein: recombinant; tags: N-terminal GST; dsDNA, one strand shown
How it was run: as §1

[8] = target: SPIB (Homo sapiens, UniProt Q01892 1-262); details: protein: recombinant; tags: N-terminal GST; dsDNA, one strand shown
How it was run: as §1

[9] = target: T6, ELK3 (Homo sapiens, UniProt P41970 1-407); details: protein: recombinant; tags: N-terminal GST; dsDNA, one strand shown
T6 sequence: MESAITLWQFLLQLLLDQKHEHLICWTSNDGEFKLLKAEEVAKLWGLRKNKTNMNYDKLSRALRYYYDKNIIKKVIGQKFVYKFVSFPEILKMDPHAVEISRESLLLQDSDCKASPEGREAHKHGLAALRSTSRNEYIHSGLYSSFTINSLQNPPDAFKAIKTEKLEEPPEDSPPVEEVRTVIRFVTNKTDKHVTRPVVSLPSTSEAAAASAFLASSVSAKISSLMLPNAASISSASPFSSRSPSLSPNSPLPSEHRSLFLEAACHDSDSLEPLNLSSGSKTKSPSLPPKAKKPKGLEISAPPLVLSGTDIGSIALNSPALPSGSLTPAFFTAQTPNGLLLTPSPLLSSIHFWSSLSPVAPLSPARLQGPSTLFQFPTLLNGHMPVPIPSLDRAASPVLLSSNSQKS
How it was run: as §1

[10] = target: T7, FEV (Homo sapiens, UniProt Q99581 1-238); details: protein: recombinant; tags: N-terminal GST; dsDNA, one strand shown
T7 sequence: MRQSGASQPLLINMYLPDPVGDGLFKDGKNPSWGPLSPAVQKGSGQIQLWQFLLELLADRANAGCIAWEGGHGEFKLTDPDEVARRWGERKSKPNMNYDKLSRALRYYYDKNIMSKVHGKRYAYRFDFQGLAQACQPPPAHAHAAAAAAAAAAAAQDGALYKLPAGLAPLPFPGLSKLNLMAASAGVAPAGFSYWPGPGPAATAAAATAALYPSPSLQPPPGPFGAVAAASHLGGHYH
How it was run: as §1

[11] = target: ETV5 (Homo sapiens, UniProt P41161 1-510); details: protein: recombinant; tags: N-terminal GST; dsDNA, one strand shown
How it was run: as §1

[12] = target: HSF1 (Homo sapiens, UniProt Q00613 1-529); details: protein: recombinant; tags: N-terminal GST; chain copies: 3; dsDNA, one strand shown
How it was run: as §1

[13] = target: T8, SPIC (Homo sapiens, UniProt Q8N5J4 1-248); details: protein: recombinant; tags: N-terminal GST; dsDNA, one strand shown
T8 sequence: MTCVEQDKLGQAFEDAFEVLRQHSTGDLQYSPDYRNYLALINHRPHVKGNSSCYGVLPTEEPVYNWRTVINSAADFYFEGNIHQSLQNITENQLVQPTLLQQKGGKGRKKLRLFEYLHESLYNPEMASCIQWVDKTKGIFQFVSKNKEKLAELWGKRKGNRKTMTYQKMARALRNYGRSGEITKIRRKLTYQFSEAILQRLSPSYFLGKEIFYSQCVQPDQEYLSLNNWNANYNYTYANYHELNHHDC
How it was run: as §1

[14] = target: ELF4 (Homo sapiens, UniProt Q99607 1-663); details: protein: recombinant; tags: N-terminal GST; dsDNA, one strand shown
How it was run: as §1

[15] = target: T9, ELK4 (Homo sapiens, UniProt P28324-2 1-405); details: protein: recombinant; tags: N-terminal GST; dsDNA, one strand shown
T9 sequence: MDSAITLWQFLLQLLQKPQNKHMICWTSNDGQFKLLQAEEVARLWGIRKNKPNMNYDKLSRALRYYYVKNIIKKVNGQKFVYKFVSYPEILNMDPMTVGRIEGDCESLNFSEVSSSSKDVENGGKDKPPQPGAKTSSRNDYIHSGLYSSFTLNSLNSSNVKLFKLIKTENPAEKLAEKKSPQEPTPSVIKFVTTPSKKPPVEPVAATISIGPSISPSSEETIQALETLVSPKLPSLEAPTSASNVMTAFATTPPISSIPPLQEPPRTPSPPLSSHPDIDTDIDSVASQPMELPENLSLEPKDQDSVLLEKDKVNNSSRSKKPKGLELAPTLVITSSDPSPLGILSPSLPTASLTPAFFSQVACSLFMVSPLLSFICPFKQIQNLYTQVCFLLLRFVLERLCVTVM
How it was run: as §1

[16] = target: T10, ETV2 (Homo sapiens, UniProt O00321 1-342); details: protein: recombinant; tags: N-terminal GST; dsDNA, one strand shown
T10 sequence: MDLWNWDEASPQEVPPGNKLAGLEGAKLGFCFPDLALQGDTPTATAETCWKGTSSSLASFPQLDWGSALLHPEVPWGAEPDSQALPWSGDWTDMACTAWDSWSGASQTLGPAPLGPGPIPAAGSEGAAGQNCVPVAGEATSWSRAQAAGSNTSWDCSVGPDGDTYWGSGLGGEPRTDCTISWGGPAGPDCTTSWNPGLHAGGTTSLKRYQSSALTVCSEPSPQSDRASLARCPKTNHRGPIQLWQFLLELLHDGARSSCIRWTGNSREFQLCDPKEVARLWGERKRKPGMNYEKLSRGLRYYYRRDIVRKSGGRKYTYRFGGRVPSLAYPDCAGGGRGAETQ
How it was run: as §1

[17] = target: T11, ELF3 (Homo sapiens, UniProt P78545 1-371); details: protein: recombinant; tags: N-terminal GST; dsDNA, one strand shown
T11 sequence: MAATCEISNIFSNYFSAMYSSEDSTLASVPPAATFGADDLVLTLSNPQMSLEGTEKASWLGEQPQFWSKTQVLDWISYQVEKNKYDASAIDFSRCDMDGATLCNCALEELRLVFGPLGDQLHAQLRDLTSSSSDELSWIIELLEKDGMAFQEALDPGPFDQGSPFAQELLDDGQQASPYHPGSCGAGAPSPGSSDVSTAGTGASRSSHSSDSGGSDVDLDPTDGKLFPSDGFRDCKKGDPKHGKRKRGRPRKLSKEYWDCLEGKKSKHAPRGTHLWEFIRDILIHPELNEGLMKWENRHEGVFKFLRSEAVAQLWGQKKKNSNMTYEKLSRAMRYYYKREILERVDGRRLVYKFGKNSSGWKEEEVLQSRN
How it was run: as §1

[18] = target: CRX (Homo sapiens, UniProt O43186 1-299); details: protein: recombinant; tags: N-terminal GST; dsDNA, one strand shown
How it was run: as §1

[19] = target: ETV1 (Homo sapiens, UniProt P50549 1-477); details: protein: recombinant; tags: N-terminal GST; dsDNA, one strand shown
How it was run: as §1

Sequence of SPIB (Q01892 whole entry): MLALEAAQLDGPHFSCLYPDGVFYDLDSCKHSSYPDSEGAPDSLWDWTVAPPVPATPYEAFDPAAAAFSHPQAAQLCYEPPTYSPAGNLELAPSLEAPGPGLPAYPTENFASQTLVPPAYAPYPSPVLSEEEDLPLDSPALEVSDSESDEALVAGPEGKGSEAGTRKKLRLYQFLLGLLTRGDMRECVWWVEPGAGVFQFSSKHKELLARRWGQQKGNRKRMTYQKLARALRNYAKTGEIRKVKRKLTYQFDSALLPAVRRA
Sequence of HSF1 (Q00613 whole entry): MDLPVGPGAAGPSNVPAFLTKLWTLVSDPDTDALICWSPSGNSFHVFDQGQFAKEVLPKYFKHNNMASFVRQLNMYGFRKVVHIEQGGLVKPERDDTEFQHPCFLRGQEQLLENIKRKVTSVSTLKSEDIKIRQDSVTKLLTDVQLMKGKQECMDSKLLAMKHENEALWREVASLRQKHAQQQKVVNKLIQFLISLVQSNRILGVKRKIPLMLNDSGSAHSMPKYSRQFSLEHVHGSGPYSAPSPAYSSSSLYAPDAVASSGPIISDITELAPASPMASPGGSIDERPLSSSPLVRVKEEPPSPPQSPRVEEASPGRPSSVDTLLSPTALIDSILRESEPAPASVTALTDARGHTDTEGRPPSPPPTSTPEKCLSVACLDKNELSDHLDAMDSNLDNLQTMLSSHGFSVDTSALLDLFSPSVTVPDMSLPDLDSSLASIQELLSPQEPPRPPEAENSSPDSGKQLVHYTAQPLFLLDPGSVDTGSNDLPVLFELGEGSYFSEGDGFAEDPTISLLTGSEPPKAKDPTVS
Sequence of ELF4 (Q99607 whole entry): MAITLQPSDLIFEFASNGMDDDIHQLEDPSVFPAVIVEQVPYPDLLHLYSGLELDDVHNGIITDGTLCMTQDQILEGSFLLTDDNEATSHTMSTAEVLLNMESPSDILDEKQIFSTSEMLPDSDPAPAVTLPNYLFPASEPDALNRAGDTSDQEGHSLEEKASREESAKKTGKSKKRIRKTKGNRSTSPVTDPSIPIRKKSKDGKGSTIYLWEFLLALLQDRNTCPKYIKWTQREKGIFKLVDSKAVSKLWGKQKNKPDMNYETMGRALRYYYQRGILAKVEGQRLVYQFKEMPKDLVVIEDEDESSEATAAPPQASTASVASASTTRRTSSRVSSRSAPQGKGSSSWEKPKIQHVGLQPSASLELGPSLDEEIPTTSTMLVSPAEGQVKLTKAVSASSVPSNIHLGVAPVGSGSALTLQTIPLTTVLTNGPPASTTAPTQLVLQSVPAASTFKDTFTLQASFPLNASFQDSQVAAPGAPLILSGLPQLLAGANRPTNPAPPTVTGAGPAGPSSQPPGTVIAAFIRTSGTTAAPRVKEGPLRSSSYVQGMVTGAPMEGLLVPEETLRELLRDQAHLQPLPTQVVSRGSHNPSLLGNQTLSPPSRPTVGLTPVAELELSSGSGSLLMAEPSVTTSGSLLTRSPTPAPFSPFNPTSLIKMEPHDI
Sequence of ELF1 (P32519 whole entry): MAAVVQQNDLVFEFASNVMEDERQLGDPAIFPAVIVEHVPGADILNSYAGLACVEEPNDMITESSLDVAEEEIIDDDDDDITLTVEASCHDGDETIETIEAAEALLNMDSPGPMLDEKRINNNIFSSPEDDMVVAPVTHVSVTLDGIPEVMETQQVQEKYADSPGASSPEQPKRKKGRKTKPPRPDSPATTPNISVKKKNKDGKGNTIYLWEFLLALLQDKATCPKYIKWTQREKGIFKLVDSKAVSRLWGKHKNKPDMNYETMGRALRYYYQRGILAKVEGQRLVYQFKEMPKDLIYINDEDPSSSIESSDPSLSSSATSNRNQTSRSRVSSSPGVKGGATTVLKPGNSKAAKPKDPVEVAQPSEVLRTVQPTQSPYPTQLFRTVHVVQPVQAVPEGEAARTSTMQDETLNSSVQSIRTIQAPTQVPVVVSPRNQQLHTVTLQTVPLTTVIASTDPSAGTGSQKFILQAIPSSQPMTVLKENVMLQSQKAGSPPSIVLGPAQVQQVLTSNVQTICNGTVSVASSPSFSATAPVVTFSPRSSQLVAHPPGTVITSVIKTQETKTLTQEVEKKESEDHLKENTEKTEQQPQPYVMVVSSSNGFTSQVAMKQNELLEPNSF
Sequence of ETV5 (P41161 whole entry): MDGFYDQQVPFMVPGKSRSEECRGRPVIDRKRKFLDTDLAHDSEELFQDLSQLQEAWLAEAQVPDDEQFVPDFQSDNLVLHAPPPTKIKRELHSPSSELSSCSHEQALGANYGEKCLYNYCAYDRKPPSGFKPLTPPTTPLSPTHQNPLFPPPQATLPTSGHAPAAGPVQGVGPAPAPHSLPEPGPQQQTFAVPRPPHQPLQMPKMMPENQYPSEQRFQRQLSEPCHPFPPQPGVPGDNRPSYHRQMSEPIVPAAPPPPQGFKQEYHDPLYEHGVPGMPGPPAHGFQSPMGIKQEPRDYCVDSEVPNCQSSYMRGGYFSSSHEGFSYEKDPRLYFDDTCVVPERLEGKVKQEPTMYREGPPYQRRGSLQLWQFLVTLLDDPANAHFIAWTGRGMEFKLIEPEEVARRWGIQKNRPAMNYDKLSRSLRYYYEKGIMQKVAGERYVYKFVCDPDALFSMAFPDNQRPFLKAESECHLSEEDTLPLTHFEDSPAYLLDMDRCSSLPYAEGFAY
Sequence of ETV1 (P50549 whole entry): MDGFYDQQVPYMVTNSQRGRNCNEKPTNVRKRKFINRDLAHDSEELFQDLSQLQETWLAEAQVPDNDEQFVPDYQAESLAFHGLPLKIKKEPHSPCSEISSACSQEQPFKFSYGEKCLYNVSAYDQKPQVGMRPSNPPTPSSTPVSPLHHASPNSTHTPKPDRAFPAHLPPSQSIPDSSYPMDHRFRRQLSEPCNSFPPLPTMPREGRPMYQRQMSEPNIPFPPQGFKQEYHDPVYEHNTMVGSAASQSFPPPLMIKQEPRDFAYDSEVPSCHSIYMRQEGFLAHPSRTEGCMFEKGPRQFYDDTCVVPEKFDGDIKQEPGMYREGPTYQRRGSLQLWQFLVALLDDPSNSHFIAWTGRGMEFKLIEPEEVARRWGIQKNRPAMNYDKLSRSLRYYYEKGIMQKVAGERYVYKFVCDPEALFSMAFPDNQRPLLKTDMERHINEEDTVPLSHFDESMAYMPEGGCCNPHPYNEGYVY
Sequence of CRX (O43186 whole entry): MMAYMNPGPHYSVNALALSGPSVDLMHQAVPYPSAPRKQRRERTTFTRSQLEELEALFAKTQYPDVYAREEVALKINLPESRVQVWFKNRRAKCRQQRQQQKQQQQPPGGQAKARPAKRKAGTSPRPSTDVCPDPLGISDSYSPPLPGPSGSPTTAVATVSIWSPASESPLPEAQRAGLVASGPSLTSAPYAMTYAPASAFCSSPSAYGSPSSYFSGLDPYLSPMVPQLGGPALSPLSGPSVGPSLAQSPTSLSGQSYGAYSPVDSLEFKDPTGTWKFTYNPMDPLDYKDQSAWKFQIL

AACTGC
binding signal [1]: 1.34 fold enrichment (6-mer frequency, TF over GST control) | binding signal [2]: 1.47 fold enrichment (6-mer frequency, TF over GST control) | binding signal [3]: 1.32 fold enrichment (6-mer frequency, TF over GST control) | binding signal [4]: 1.32 fold enrichment (6-mer frequency, TF over GST control) | binding signal [5]: 1.42 fold enrichment (6-mer frequency, TF over GST control) | binding signal [6]: 1.33 fold enrichment (6-mer frequency, TF over GST control) | binding signal [7]: 1.45 fold enrichment (6-mer frequency, TF over GST control) | binding signal [8]: 1.41 fold enrichment (6-mer frequency, TF over GST control) | binding signal [9]: 1.25 fold enrichment (6-mer frequency, TF over GST control) | binding signal [10]: 1.42 fold enrichment (6-mer frequency, TF over GST control) | binding signal [11]: 1.38 fold enrichment (6-mer frequency, TF over GST control) | binding signal [12]: 1.07 fold enrichment (6-mer frequency, TF over GST control) | binding signal [13]: 1.49 fold enrichment (6-mer frequency, TF over GST control) | binding signal [14]: 1.31 fold enrichment (6-mer frequency, TF over GST control) | binding signal [15]: 1.33 fold enrichment (6-mer frequency, TF over GST control) | binding signal [16]: 1.19 fold enrichment (6-mer frequency, TF over GST control) | binding signal [17]: 1.32 fold enrichment (6-mer frequency, TF over GST control) | binding signal [18]: 1.05 fold enrichment (6-mer frequency, TF over GST control) | binding signal [19]: 1.36 fold enrichment (6-mer frequency, TF over GST control)
